Our source for the activation values is PubChem BioAssay (NCATS).

Results filed as inconclusive are left out. A number with no mark means an inactive call. Calls come from the whole dose curve; as a rule, active = well fitted activation curve with a large enough effect; inconclusive = small, poorly fitted or top-dose-only effect; inactive = no such curve, though single readings can be large or run the other way.

Sequence of Cellular tumor antigen p53 (Homo sapiens) (P04637 whole entry, looked up): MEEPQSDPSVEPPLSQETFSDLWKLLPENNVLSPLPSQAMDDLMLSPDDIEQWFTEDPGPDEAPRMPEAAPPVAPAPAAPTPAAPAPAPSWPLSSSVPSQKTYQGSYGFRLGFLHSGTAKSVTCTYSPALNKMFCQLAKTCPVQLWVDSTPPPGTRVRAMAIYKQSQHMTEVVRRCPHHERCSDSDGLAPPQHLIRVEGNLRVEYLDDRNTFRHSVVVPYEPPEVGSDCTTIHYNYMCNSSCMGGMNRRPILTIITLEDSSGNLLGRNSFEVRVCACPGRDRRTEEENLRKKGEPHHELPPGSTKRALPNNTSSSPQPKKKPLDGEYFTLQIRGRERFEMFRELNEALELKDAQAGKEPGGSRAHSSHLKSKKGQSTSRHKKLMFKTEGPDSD

For the experiment, the target named is Cellular tumor antigen p53 (Homo sapiens) (UniProt P04637). Nature of the experiment: Primary qHTS for small molecule compounds that upregulate eGFP-tagged delta133p53alpha (in N-terminal) cells. (AID 2060322).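 Note: cells pre-induced with doxycycline then dosed without doxycycline; series mostly up to about 56 µM; 0% = DMSO vehicle and 100% = reference activator; nearly all actives have a fitted effect of over 75% in size.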 Conditions: NCI-H358 eGFP-delta133p53alpha fluorescence, 24 h; activation: stronger effect = higher value. In short, it runs like this:
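NCI-H358 cells pre-induced 24 h with 10 ng/ml doxycycline for eGFP-delta133p53alpha, plated dox-free and exposed 24 h at 37C to titrated compounds. Fixed, Hoechst-stained; gated GFP peak intensity by laser scanning cytometry, normalized to DMSO (0%) and 57.5 uM 5-azacytidine (100%).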
In general terms: In qHTS, concentration-response curves come from the screen itself.
For the compound `CNCc1ccccc1`, the activation is 6.21%.

On to `CC[C@H](CC[C@@H](C)[C@H]1CC[C@H]2[C@@H]3CC=C4C[C@@H](O)CC[C@]4(C)[C@@H]3CC[C@]12C)C(C)C`, for which the activation is -21.3%.

For `O=C1C(O)=C(O)C(=O)C(O)=C1O`, the activation was -14.1%.

For `NC(CO)(CO)CO`, the activation was -22%.

With `C[N+]1(C)[C@@H]2CC(OC(=O)[C@H](CO)c3ccccc3)C[C@H]1[C@H]1O[C@@H]12` (stereo not given in full), the activation is 14%.
